Assay outcomes as filed in PubChem.
TPT1 inhibitor: Candida albicans TPT1 enzyme inhibitors, primary screen, biochemical, fluorescence polarization; tRNA 2'-phosphotransferase TPT1 (Candida albicans SC5314); recombinant caTPT1, FP RNA substrate dephosphorylation; inhibition, % at 5 µM; 300,000 compounds, 0.81% hits; AID 1962, 2009;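 active means inhibition above the mean of all tested compounds plus 3 SD, set per screening campaign, cut at about 24% in these data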
IDE cell inh: human IDE inhibitors in live cells, primary screen, fluorescence polarization, HEK cells, FAbetaB substrate. inhibition, % at 5.59 µM. Insulin-degrading enzyme (Homo sapiens), P14735. 320,000 compounds, 0.41% hits. FAbetaB cleavage. AID 434962, 2010;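 active means percent inhibition above the average of all tested compounds plus 3 SD, set per screening campaign, cut at about 16% in these data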;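 further: IDE supplied by intact live HEK cells; FP after avidin binding of uncleaved biotin substrate so inhibition keeps polarization high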
CRFR2-BP ag: agonists of CRF-BP/CRF-R2 complex, primary screen, cell-based, HEK293, calcium dye fluorescence, uHTS; CRF-binding protein / CRF receptor 2 complex (human); calcium dye fluorescence (FLIPR); percent of saturating CRF peptide response; activation, % at 13.2 µM; 350,000 compounds, 0.46% hits;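 active means activation of at least 50%, plus an integration ratio under a set limit after plate pattern correction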
CRFR2-BP antag: antagonists of CRF-BP/CRF-R2 complex, primary screen, cell-based, HEK293, calcium dye fluorescence, uHTS; CRF-induced calcium fluorescence; inhibition, % at 11.8 µM; 350,000 compounds, 0.59% hits; AID 588475, 2011;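 active means inhibition of the ligand-induced calcium signal above about 50% at the single tested concentration, limit read from the data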
Myeloid diff 2: induction of myeloid progenitor differentiation, primary screen, cell-based, flow cytometry, MLPCN library | ER-HoxA9 myeloid progenitors, lysozyme-GFP differentiation | calls only at 10 µM | 360,000 compounds, 1% hits;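 active means normalized GFP-positive differentiation at or above the plate's own cutoff, the solvent-only control mean plus 3 SD; inconclusive means no clear call, values can overlap the other calls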;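 further: cells exposed to compound for four days before flow analysis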
IDE act: human IDE activators in live cells, primary screen, fluorescence polarization, HEK cells, FAbeta-B substrate; AID 493087, 2011; 340,000 compounds, 0.073% hits; Insulin-degrading enzyme (Homo sapiens), P14735; activation, % at 5.96 µM; FAbeta-B cleavage; 0% vehicle, 100% cell-free pure enzyme wells;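 active means activation above the mean of all tested compounds plus 3 SD, set per screening campaign, cut at about 17% in these data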
Myeloid diff CP1: inducers of myeloid progenitor differentiation, confirmation, cell-based, GFP/Mac1 flow cytometry, cherry pick 01; shares compounds with Myeloid diff 2; ER-HoxA9 myeloid progenitors, GFP/Mac1 double-positive flow; calls only; 2,300 compounds, 2% hits;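 active means share of green or green-and-red cells above 9 and 9% in run 1 or 4 and 3% in run 2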
GFP autofluor: compound fluorescence in myeloid differentiation counter-screen | 2,300 compounds, 7.4% hits | ER-HoxA9 myeloid progenitors, no estrogen, GFP autofluorescence flow cytometry; vehicle wells 0%, positive control 100% | AID 651707 | fluorescence response, % (test concentration not listed) | shares compounds with Myeloid diff 2;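 active means over 5% cells positive for green fluorescent reporter, or over 2% positive for both it and APC stain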
A number is an active result; i = inactive; ? = inconclusive; nt = no result given; + = active, no number. In the library only some 2.6% were active in any assay of this set; here they are far more common.

SMILES | TPT1 inhibitor | IDE cell inh | CRFR2-BP ag | CRFR2-BP antag | Myeloid diff 2 | IDE act | Myeloid diff CP1 | GFP autofluor
N#Cc1c(Nc2ccccc2)[n+]([O-])c2ccc(Cl)cc2[n+]1[O-] | nt | nt | i | i | ? | i | nt | nt
Cc1ccc(S(=O)(=O)N2CCN(C(=O)CN3C(=O)c4ccccc4C3=O)CC2)c(C)c1 | nt | i | i | i | i | i | nt | nt
Cc1ccc(NC(=O)c2ccc(NCCCN3CCC(C)CC3)c([N+](=O)[O-])c2)cc1F | i | i | i | i | i | i | i | i
Cn1nccc1C(=O)Nc1sc2c(c1C(N)=O)CCCC2 | i | i | i | i | i | i | i | i
N#Cc1cc2c(nc1Cl)CCC2 | i | i | i | i | i | i | nt | nt
Clc1ccc(Cn2ncc3c(N4CCN(c5ccccc5)CC4)ncnc32)cc1 | nt | nt | nt | nt | + | nt | + | i
COC(=O)Cn1c2ccc(F)cc2c2nc(C)sc21 | i | i | i | i | i | i | nt | nt
Cc1cc2oc(C(=O)Nc3c(C)n(C)n(-c4ccccc4)c3=O)c(C)c2cc1C | i | i | i | i | i | i | i | i
COc1ccc(NC(=O)c2sccc2SCc2cccc(C(F)(F)F)c2)cc1 | i | i | i | i | i | i | i | i
O=C(Cc1cc(=O)[nH][nH]1)N/N=C/C(Cl)=C/c1ccccc1 | i | i | i | i | i | i | i | i
CCN(C(=O)CN1CCCc2cc(C)ccc21)c1c(N)n(Cc2ccccc2)c(=O)[nH]c1=O | nt | nt | i | i | i | i | i | i
CCCNC(=O)CSc1nnc(NC(=O)C2CC(=O)N(c3ccccc3OC)C2)s1 (stereo not given) | nt | nt | i | i | i | nt | nt | nt
CN(C(=O)CN1CCCCCC1)c1c(N)n(Cc2ccccc2)c(=O)[nH]c1=O | nt | i | i | i | i | i | nt | nt
CSc1c(CN2CCN(C)CC2)c2ccccc2n1C | i | i | i | i | i | nt | nt | nt
COc1ccc(-c2nn(C)c(=O)c3ccccc23)cc1NC(=O)Cn1nc(C)c2ccccc2c1=O | i | i | i | i | + | i | i | i
CC(=O)Nc1cc(-c2cccc(C(=O)NCCN(C)C)c2)cn2c(-c3ccc(S(C)(=O)=O)cc3)cnc12 | nt | nt | nt | nt | + | nt | i | 5.3
Cc1ccc(S(=O)(=O)c2c(N)n(NC(=O)c3ccco3)c3nc4ccccc4nc23)cc1 | i | i | i | i | i | i | nt | nt
O=C(Nc1ccccc1O)c1ccc(NS(=O)(=O)c2cccc3cccnc23)cc1 | i | i | i | i | i | i | i | i
c1ccc(C2=Nn3c(nnc3-c3ccccn3)SC2)cc1 | i | i | i | i | i | i | i | i
CCCCNC(=O)c1c(N)[nH]c(C(=O)c2ccccc2)c1-c1ccc(Cl)cc1 | nt | nt | nt | nt | i | nt | nt | nt
CCC(=O)Nc1cccc(C(=O)/C=C/c2ccccc2)c1 | i | i | i | i | i | i | i | i
COc1ccc(CCNC(=O)COC(=O)Cc2c[nH]c3ccccc23)cc1OC | nt | i | i | i | i | i | nt | nt
COc1cccc(-n2cnc3scc(-c4cccs4)c3c2=O)c1 | i | i | i | i | i | i | nt | nt
CC(=O)c1c(C)[nH]c(C(=O)NNC(=O)COc2ccc(Cl)cc2C)c1C | i | i | i | i | i | i | nt | nt
CCCCNC(=O)N1c2ccccc2CC1C (stereo not given) | i | i | i | i | i | i | nt | nt
SMILES | TPT1 inhibitor | IDE cell inh | CRFR2-BP ag | CRFR2-BP antag | Myeloid diff 2 | IDE act | Myeloid diff CP1 | GFP autofluor
O=C(NCc1ccccc1)C(c1ccc(-c2ccccc2)cc1)N1CCN(CCN2CCOCC2)CC1 (stereo not given) | nt | nt | nt | nt | i | nt | nt | nt
CCOC(=O)N1CCN(C(=O)c2ccc(Cn3c(=S)[nH]c4cc(OCC)c(OCC)cc4c3=O)cc2)CC1 | i | i | i | i | + | i | i | i
N#CC1=C(S)N(c2ccccc2)C(c2ccc(-c3cc(Cl)ccc3Cl)o2)NC1=O (stereo not given) | i | i | i | i | i | i | i | i
O=c1[nH]cc(-c2ccc(Br)cc2)n1Cc1ccccc1 | i | i | i | i | i | i | i | i
CCc1ccc(-c2cc(C(=O)N/N=C/c3c[nH]c4ccccc34)[nH]n2)cc1 | i | i | i | i | i | i | i | i
Cc1csc(SCc2nnc(-c3ccccc3Br)o2)n1 | i | i | i | i | i | i | i | i
COc1ccccc1N(O)C1CC(=O)N(c2ccc(F)cc2)C1=O (stereo not given) | i | i | i | i | i | i | i | i
CCN(CC)C(=O)C1=C(C)N(Cc2ccc(C(C)(C)C)cc2)C(=O)C(CC(=O)NCCCN(C)C)C1 (stereo not given) | nt | nt | i | i | i | nt | i | i
CCOc1ccc(C(C)=O)cc1CC(C(N)=O)C(N)=O | i | i | i | i | + | i | i | i
O=C(NC1CCCCC1)c1sc(=S)n2c1[nH]c(=O)c1ccccc12 | i | i | i | i | i | i | nt | nt
COc1cccc(C(=O)Nc2ncc3c(n2)CC(c2ccc(OC)cc2OC)CC3=O)c1 (stereo not given) | i | i | i | i | i | i | i | i
CN1/C(=C\C(=O)c2cncc(Br)c2)C(C)(C)c2ccccc21 | i | i | i | i | + | i | i | 20.0
O=C(Nc1ccon1)C1CCN(S(=O)(=O)c2cccs2)CC1 | i | i | i | i | i | i | i | i
COC(=O)[C@]12CCCCC=C1N(Cc1ccc3c(c1)OCO3)C(=O)[C@H](CC(=O)NCc1cccc3ccccc13)C2 | nt | nt | nt | nt | i | nt | nt | nt
Oc1ccc(N2CCN(Cc3nc4ccccc4[nH]3)CC2)cc1 | i | i | i | i | i | i | nt | nt
Nc1ccc(C2=Nc3cccc4cccc(c34)N2)cc1 | nt | nt | i | i | i | i | nt | nt
CCN1C(=O)C(O)(C2COC(C)(C)CC2=O)c2cc(Br)ccc21 (stereo not given) | i | i | i | i | i | i | i | 12
Nc1nc(-c2ccc(Oc3ccccc3)cc2)c(CC(=O)O)s1 | nt | nt | i | i | i | i | i | i
O=C(COc1ccc2ccc(=O)oc2c1)NC1CCCC1 | i | i | i | i | + | i | i | i
